{"source": "the supplement of paper PMC12632987", "binders": {"B1": {"name": "traf2_out_3_89_2284 (protein)", "chain": "SHHMEALIEEARKIAEAYAKGFRKSLTFVAKQMVAEGHSLETLEGVANAAKTALVEEFRESLKERGLDEETIKEIVEELRKKLDEIVKEVIAEAKKARAA"}, "B2": {"name": "traf2_out_6_156_2424 (protein)", "chain": "MLEKIIKEAEEKIKKEIKKLAEASEEKKIKYISDIAGAVYKALQKMREAGASVEEIKEAIERLKKVAEKEAKKAGLDKDTRDLLLASINAVGEVALREAK"}, "B3": {"name": "traf2_out_1_158_908 (protein)", "chain": "STDVSTLHAVATSIAEVYAEEAKERGLEKAAELLKKLKKEIEKLYEANKDASLEEMAAKVLELIKKFEEESKSFDPETREFVEIAFRQIRSGILQVVKLA"}, "B4": {"name": "traf2_out_5_63_2366 (protein)", "chain": "SAAEEERRRLREEARLIEAAIRAVIDGREEEARRLLAEAEARGIDWRTVALYFRGMARALRLQNEPQEKIERMERAAEEARARAEAAAAAAAAAAAAAAA"}, "B5": {"name": "traf2_out_20_38_2025 (protein)", "chain": "SEEEEEEKKLEELIKVANDAYDAATAEIAALKAEGKSVEEIAEWAKEKIKEILDKVGLEEEKEELIADVDRVLDSPDALTLIARILARAVAKAKQKELQE"}, "B6": {"name": "traf2_out_20_3_2078 (protein)", "chain": "SELEAELERELDRALALLRQAAARADPETAARLDALIARLRASRELSIEDRLVAISAVRREVRALAEEARAAGRADLAALLDAAADALNRAAQLAYEILE"}, "B7": {"name": "traf2_out_17_178_1662 (protein)", "chain": "SKEEERKKISELTDELIDLAEDAAERMLELAEKEGDVSEEELEELREARRRGSATDVLALGERLIPKLKNSEELGALLEEFKARYRELSKEIAEAYERYE"}, "B8": {"name": "traf2_out_1_27_1014 (protein)", "chain": "SDEELTKLIKETDKKIAEVSLEEAKKVVKEALKEAAKLGPEDAMVLANTLIASQLDEERLKAIAEAAVEAFKELGFPEEDIERLKRIAESVLKLNKKVLA"}, "B9": {"name": "traf2_out_11_104_655 (protein)", "chain": "LTREQAREFNDFAMEARDRAREIAEAVAAELEARGHTEEAARVRALLNDPGAGISSFRNLLEELKPRLDAESRKVADAAIEELRRLQREVSEKLNELLAK"}, "B10": {"name": "traf2_out_20_3_2147 (protein)", "chain": "EELERELAEELERAKALLAEAAALADPETAARLEALRERLEASRALSPSDQLVVVSEVRREVRLLAQEARAAGDEELAALLEEAAAALNRAANLLMRIIE"}, "B11": {"name": "traf2_out_13_95_1174 (protein)", "chain": "EEEKTKKEREIASEAYDEREEVMTAYKEAVVALLGDPAAAALMDEVVRNMNEFTLEHATAQLVAAHPEKAAELQALRDEALAKMKEINKKYTEKLNEIEK"}, "B12": {"name": "traf2_out_14_149_1247 (protein)", "chain": "SHMAETLRAAAELNERIAKALEEILKLLEAGKLEEAKAALEAAIKEAEALGEELGVTTSGIFEMEHILKLLKEDPEEAKKAVKEAAERARDAAEVLRSIA"}, "B13": {"name": "traf2_out_17_162_1536 (protein)", "chain": "SPEDERLAELQKRLEELEKKLEELEKKLKNIEKLSKEELTDLLVEASELRREARELAEELRELAEKTGSPEAEELRERAEELAEKLQRIANEIYKELEKK"}, "B14": {"name": "traf2_out_17_178_1708 (protein)", "chain": "TKEEARKRISEATDEMIDLAEEAAARLLEIAEREGSLSPEELAALRRARRLGSARTTIALMERAIPRLRSAEEVRALLEELKARYRELSKEIAEALEKYE"}, "B15": {"name": "traf2_out_5_192_2336 (protein)", "chain": "SAEEEARERRLRERAEEILREAEERAKKISERTGLDYATVLATLAFSRVVARAESAEEARLMLDYIVEMITARDPSWAPIAEGEKAAALRAIDAIEAAEP"}, "B16": {"name": "traf2_out_20_38_2023 (protein)", "chain": "SMEEEEEEKLKELVEVANKAYDEYSAKFAKWKAEGKTVEEIAEEVKKEIRELLSKAGLEEEAEILIEDVDLALKSPNAERLLIRTLARAVALVKQKELQK"}, "B17": {"name": "traf2_out_13_95_1070 (protein)", "chain": "TRELARRINELADRAEERALALLAAAQAELADDPEAVAVLDEAARLAETRGIRAAIALLREAQAAHPEHREAFDALIAELEEIRRELGREVAKLIKEAEE"}, "B18": {"name": "traf2_out_6_156_2375 (protein)", "chain": "MLEKILEEAKKKIEELIKELAKASEEKKIAYISRIAGAVYRALQRMREAGASVEEIKKAVEELKKVAEEKAKEAGLDQDTIDLLLASIDAVGKVALEEAK"}, "B19": {"name": "traf2_out_17_178_1676 (protein)", "chain": "TKEEKRKKISELTDKYIDLAEATAARLLALAEAEGFMTPEELAALRAAQRRGNGRLVEALLERAIPRSPRAAEVAALLADYRARSRELAKEIAKALEEYE"}}, "note": "The full ranking holds about 1,800 sequences; the median of “median log2 fold change of GCK-ALFA target abundance (FLAG IP / Myc IP barcode read proportion)” is about 0.14, and the lowest 2% start at about -0.84. This excerpt belongs to a sample that is enriched for the lowest values.", "data": [{"target": "T1, TRAF2, Q12933", "T1 chain": "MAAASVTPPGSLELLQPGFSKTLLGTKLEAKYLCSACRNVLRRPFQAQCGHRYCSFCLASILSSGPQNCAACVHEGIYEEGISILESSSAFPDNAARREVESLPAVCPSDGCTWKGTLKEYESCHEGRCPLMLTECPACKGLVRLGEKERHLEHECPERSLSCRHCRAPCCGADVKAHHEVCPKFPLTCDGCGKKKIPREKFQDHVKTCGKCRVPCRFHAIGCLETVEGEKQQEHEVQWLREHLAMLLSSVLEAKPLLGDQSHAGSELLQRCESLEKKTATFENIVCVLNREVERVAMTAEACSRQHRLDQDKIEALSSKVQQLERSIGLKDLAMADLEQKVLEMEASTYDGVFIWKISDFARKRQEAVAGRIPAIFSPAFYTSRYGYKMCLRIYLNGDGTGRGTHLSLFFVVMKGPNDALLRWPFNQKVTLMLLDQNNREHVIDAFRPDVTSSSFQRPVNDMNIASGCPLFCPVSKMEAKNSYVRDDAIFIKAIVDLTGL", "assay": "median log2 fold change of GCK-ALFA target abundance (FLAG IP / Myc IP barcode read proportion) (log2 ratio); each designed protein is fused to an ALFA-tag nanobody in HEK293 cells to bring the named protein to FLAG-tagged glucokinase (GCK); Myc marks an untargeted standard; higher = target protein stabilised (more abundant)", "settings": "target protein: 3xFLAG-MCP-GCK-ALFA reporter; HEK293 landing pad (RPLP)", "protocol": "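LABEL-seq trans screen in HEK293 landing-pad cells. Each de novo designed 100-aa effector handle, binding the indicated effector (E3 ligase, DUB or autophagy protein), is fused to a constant NbALFA target handle and induced with 2 ug/mL doxycycline. A FLAG-MCP-GCK-ALFA target and a Myc-MCP standard reporter were transfected, and after 48 h circRNA barcodes were recovered by anti-FLAG and anti-Myc IP and sequenced. The value is the median across barcodes (at least 3 per design) of log2(FLAG/Myc read-proportion ratio), with the two transfection replicates pooled. Negative values mean degradation and positive values mean stabilisation of the target.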", "values": [{"binder": "B1", "median log2 fold change": -0.43}, {"binder": "B2", "median log2 fold change": -0.0673}, {"binder": "B3", "median log2 fold change": 0.0558}, {"binder": "B4", "median log2 fold change": -0.861}, {"binder": "B5", "median log2 fold change": -0.841}, {"binder": "B6", "median log2 fold change": -0.0407}, {"binder": "B7", "median log2 fold change": 0.161}, {"binder": "B8", "median log2 fold change": 0.337}, {"binder": "B9", "median log2 fold change": 0.222}, {"binder": "B10", "median log2 fold change": 0.226}, {"binder": "B11", "median log2 fold change": 0.311}, {"binder": "B12", "median log2 fold change": -0.194}, {"binder": "B13", "median log2 fold change": 0.429}, {"binder": "B14", "median log2 fold change": -0.184}, {"binder": "B15", "median log2 fold change": -1.01}, {"binder": "B16", "median log2 fold change": -1.38}, {"binder": "B17", "median log2 fold change": -0.334}, {"binder": "B18", "median log2 fold change": 0.151}, {"binder": "B19", "median log2 fold change": -0.865}]}]}
